According to the supplement of paper PMC4954754:
“And” between values parts separate entries of the source, which are not always exact repeats. Identical values can stand only once. ± gives the uncertainty stated by the source.

What follows are molecules tested on HEK293T-Rex ERSE-FLuc (assay: ERSE-FLuc reporter activation, triplicate confirmation, relative to 500 nM thapsigargin (% of thapsigargin); higher = stronger ATF6/ERSE reporter activation). Settings: 6.8 µM; 18 h; screen: confirmation.
Method: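 HEK293T-Rex cells stably expressing the ERSE-firefly luciferase (BiP promoter, ATF6-preferring) or XBP1-splicing Renilla luciferase (IRE1/XBP1s) reporter, 1536-well plates, compound at 6.8 µM for 18 hr at 37 °C; luminescence read […] and expressed as % activation = 100*(compound - median DMSO)/(median 500 nM thapsigargin - median DMSO). Primary screen was single-pass; confirmation screen in triplicate (mean ± SD).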

Structure (SMILES) | ERSE-FLuc reporter activation
CNc1ccc2oc(C[C@H]3O[C@@]4(CC[C@H]3C)O[C@H]([C@H](C)C(=O)c3ccc[nH]3)[C@H](C)C[C@H]4C)nc2c1C(=O)O | 63.9 ± 3.1
O=C(CCCN1CCC2(CC1)C(=O)NCN2c1ccccc1)c1ccc(F)cc1 | 163 ± 21
C/C=C(/C)C(=O)O[C@H]1C(C)=C2[C@H]([C@@H]1OC(=O)CCCCCCC)[C@@](C)(OC(C)=O)C[C@H](OC(=O)CCC)[C@@]1(O)[C@H]2OC(=O)[C@@]1(C)O | 109 and 88
CC(=O)NC1C(OC2OC(CC(O)C3OC(n4ccc(=O)[nH]c4=O)C(O)C3O)C(O)C(O)C2NC(=O)/C=C\CCCCCCCCCC(C)C)OC(CO)C(O)C1O (stereo not given) | 162 ± 5.7
O=C(CCCN1CCC2(CC1)C(=O)N(Cc1cccc(F)c1)CN2c1ccccc1)c1ccc(F)cc1 | 215 ± 16
